# According to PubChem BioAssay (Tox21):
# Several values for one entry are separate records, joined by “and”; a condition that tells them apart may be missing. Equal entries are not always repeated. Inconclusive results are not listed. Activity calls are given as the source filed them. The call rests on the fitted dose curve; in most records, active means well fitted curve in the direction sought with a large enough effect in the repeat runs; inconclusive means weak or mixed curves; inactive means no such curve, though single readings can be large; an effect the other way counts as inactive or inconclusive.
# Key:
# [1] = molecular target: Cytochrome P450 2C19 (Homo sapiens) (UniProt P33261); experiment: Cytochrome P450 Family 2 Subfamily C Member 19 (CYP2C19) small molecule antagonists: luciferase reporter qHTS assay (AID 1671197); further: nearly all actives have a fitted effect of over 65% in size
# Sequence of Cytochrome P450 2C19 (Homo sapiens) (P33261 whole entry, looked up): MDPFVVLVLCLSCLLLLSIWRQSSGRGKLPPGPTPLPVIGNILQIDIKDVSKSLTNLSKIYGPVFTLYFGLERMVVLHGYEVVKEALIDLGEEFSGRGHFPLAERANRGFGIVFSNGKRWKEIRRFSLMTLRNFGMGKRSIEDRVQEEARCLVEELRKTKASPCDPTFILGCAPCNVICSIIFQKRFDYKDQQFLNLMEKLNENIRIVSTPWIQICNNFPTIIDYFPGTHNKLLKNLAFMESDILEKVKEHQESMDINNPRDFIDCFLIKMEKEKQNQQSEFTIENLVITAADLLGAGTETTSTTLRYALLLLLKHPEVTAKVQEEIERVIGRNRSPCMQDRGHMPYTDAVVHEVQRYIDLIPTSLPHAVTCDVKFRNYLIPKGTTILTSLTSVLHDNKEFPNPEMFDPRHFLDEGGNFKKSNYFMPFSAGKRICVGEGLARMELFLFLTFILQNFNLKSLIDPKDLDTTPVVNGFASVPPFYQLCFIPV
# How it was run: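 Compounds were tested on CYP2C19 activity via proluciferin conversion to luciferin. The 37C, 1 h reaction followed NADPH addition; detection reagent stopped it.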
# [2] = molecular target: Cytochrome P450 2C9 (Homo sapiens) (UniProt P11712); experiment: Cytochrome P450 Family 2 Subfamily C Member 9 (CYP2C9) small molecule antagonists: luciferase reporter qHTS assay (AID 1671198); further: nearly all actives have a fitted effect of over 50% in size
# Sequence of Cytochrome P450 2C9 (Homo sapiens) (P11712 whole entry, looked up): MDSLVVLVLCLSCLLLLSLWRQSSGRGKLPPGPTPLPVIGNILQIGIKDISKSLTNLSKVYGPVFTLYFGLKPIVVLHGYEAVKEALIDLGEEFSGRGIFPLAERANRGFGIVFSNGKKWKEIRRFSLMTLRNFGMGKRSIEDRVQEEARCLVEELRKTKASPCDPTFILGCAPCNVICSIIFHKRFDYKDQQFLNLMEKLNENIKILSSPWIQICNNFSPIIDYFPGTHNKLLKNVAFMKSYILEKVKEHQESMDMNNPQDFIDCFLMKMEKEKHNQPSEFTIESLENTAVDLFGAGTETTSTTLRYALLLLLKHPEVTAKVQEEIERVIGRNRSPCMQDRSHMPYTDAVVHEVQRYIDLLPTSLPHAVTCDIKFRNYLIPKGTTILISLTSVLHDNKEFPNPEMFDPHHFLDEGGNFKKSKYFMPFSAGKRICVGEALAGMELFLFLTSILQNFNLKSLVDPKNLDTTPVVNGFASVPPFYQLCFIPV
# How it was run: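 Enzyme-substrate mix preincubated with compound 10 min at room temperature; reaction started with NADPH regeneration solution, 1 h 37C. Luminescent luciferin product read after 20 min detection reagent.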
# [3] = molecular target: Cytochrome P450 1A2 (Homo sapiens) (UniProt P05177); experiment: Cytochrome P450 Family 1 Subfamily A Member 2 (CYP1A2) small molecule antagonists: luciferase reporter qHTS assay (AID 1671199); further: nearly all actives have a fitted effect of over 50% in size
# Sequence of Cytochrome P450 1A2 (Homo sapiens) (P05177 whole entry, looked up): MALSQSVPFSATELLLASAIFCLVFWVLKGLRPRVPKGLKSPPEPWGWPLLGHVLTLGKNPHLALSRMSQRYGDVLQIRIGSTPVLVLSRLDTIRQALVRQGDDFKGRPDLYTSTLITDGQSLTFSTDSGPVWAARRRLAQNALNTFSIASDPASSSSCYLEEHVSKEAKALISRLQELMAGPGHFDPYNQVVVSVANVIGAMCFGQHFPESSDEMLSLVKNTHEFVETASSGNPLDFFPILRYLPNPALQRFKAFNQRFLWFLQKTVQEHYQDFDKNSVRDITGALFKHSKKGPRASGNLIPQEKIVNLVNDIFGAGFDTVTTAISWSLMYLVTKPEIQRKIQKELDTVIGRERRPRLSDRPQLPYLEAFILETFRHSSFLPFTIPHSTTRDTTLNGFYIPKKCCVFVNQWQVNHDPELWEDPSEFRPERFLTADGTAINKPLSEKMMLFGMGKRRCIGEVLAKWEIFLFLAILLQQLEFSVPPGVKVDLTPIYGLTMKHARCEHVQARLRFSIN
# How it was run: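 P450-Glo CYP1A2, 1536-well qHTS: enzyme/proluciferin substrate + cpd (DMSO), 10 min RT; NADPH regen, 1 h RT; detection reagent, 20 min; luminescence, RLU.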
# [4] = molecular target: Voltage-gated inwardly rectifying potassium channel KCNH2 (Homo sapiens) (UniProt Q12809); experiment: Human Ether-a-go-go-Related Gene (hERG) channel small molecule antagonists: fluorescence cell-based qHTS assay (AID 1671200); further: nearly all actives have a fitted effect of over 50% in size
# Sequence of Voltage-gated inwardly rectifying potassium channel KCNH2 (Homo sapiens) (Q12809 whole entry, looked up): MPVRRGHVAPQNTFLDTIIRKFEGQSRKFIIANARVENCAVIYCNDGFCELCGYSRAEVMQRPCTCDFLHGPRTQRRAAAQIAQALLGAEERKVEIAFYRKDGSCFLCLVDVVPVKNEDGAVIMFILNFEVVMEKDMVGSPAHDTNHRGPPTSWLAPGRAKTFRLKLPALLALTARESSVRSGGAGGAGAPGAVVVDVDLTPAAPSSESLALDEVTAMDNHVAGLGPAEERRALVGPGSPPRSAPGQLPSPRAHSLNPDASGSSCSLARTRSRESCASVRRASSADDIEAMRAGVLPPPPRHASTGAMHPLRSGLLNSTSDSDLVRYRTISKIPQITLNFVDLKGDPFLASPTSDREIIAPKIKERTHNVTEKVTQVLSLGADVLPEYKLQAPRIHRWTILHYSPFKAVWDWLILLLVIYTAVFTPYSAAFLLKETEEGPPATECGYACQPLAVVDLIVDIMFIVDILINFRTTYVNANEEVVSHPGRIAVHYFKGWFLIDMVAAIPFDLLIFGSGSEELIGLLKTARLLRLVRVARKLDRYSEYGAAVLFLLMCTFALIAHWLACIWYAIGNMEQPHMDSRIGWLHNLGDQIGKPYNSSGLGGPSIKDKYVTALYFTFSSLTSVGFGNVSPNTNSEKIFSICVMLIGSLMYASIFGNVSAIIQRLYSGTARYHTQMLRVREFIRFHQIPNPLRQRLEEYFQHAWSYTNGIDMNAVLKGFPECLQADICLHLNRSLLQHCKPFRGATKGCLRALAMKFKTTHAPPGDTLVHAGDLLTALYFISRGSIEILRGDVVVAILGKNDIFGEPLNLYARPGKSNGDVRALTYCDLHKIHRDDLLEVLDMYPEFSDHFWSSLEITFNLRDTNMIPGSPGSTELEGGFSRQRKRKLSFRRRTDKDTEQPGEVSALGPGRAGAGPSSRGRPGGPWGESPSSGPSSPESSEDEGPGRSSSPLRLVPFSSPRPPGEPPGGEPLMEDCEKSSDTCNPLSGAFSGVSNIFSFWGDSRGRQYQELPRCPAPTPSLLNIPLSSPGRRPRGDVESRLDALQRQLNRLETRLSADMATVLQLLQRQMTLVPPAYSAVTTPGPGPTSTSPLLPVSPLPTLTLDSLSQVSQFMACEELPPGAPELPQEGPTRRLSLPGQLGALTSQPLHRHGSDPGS
# How it was run: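 Kinetic two-minute fluorescence traces, sampled at 1 s, were collected following thallium stimulus of U2OS cells (1000 per well) that had been cultured overnight at 37 C and loaded with FluxOR II.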
# [5] = molecular target: Cytochrome P450 3A4 (Homo sapiens) (UniProt P08684); experiment: Cytochrome P450 Family 3 Subfamily A Member 4 (CYP3A4) small molecule antagonists: luciferase reporter qHTS assay (AID 1671201); further: nearly all actives have a fitted effect of over 50% in size
# Sequence of Cytochrome P450 3A4 (Homo sapiens) (P08684 whole entry, looked up): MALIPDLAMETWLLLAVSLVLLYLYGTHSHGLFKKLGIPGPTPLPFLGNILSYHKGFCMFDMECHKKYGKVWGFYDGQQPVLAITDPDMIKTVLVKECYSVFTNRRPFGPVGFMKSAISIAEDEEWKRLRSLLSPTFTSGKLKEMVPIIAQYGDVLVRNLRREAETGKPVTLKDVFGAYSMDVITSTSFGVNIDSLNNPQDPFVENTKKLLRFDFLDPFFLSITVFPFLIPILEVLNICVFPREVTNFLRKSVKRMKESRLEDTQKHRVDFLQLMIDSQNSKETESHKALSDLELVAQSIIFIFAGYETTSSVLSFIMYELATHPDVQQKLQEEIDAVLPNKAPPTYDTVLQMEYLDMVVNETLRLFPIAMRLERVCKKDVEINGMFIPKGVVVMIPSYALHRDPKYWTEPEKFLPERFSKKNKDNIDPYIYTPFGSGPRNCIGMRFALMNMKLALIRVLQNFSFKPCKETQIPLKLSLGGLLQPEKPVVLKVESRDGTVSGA
# How it was run: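 Proluciferin-to-luciferin conversion by CYP3A4, NADPH-regenerated, 1 h RT; luminescence read as RLU. Ketoconazole as control.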
# Potency means the concentration at half of the fitted maximal effect.
SMILES,Potency [1],Potency [2],Potency [3],Potency [4],Potency [5]
Cc1cc(O)c(C(C)(C)C)cc1Sc1cc(C(C)(C)C)c(O)cc1C,0.398 µM (active),2.51 µM (active),39.8 µM (active),inactive,5.63 µM (active)
O=c1c(-c2ccccc2)c1-c1ccccc1,7.76 µM (active),17.4 µM (active),1.15 µM (active),inactive,
C[C@@H]1C[C@H]2[C@@H]3CCC4=CC(=O)C=C[C@]4(C)[C@@]3(Cl)[C@@H](O)C[C@]2(C)[C@@]1(OC(=O)c1ccco1)C(=O)CCl,9.77 µM (active),8.71 µM (active),inactive,inactive,
CCCCCCCCCOC(=O)c1ccc(O)cc1,1.97 µM (active),6.24 µM (active),27.9 µM (active),inactive,39.4 µM (active)
O=C1C=CC(=O)N1c1ccc(Cc2ccc(N3C(=O)C=CC3=O)cc2)cc1,7.96 µM (active),5.64 µM (active),20 µM (active),34.7 µM (active),35.6 µM (active)
Cc1cc(N)c(S(=O)(=O)O)cc1Cl,inactive,28.6 µM (active),inactive,inactive,inactive
CCCCCOC(=O)CCCC,inactive,inactive,inactive,inactive,inactive
CN(C)c1ccc(C2(c3ccc(N(C)C)cc3)OC(=O)c3cc(N(C)C)ccc32)cc1,1.41 µM (active),3.16 µM (active),inactive,inactive,2 µM (active)
CN(C)C(=O)C1(N2CCCCC2)CCN(CC[C@@]2(c3ccc(Cl)c(Cl)c3)CN(C(=O)c3ccccc3)CCO2)CC1,1.67 µM (active),37.3 µM (active),inactive,11.5 µM (active),0.744 µM (active)
O=C(c1ccc(O)cc1O)c1ccc(O)cc1O,28.3 µM (active) and 22.4 µM (active),inactive,12.6 µM (active) and 11.2 µM (active),inactive,5.03 µM (active) and 8.94 µM (active)
Cc1cc(C2CCCCC2)n(O)c(=O)c1,inactive,inactive,inactive,inactive,inactive
Oc1ccc(N=Nc2ccccc2)cc1,20.3 µM (active),36.1 µM (active),16.1 µM (active),inactive,20.3 µM (active)
Cc1cc(CCN2CCN(c3nsc4ccccc34)CC2)cc2c1NC(=O)CC2(C)C,71 µM (active),39.9 µM (active),35.6 µM (active),21.9 µM (active),17.8 µM (active)
O=C(Oc1cccc2cccnc12)c1ccccc1,inactive,inactive,17.4 µM (active),inactive,inactive
Cc1cccc(S(=O)(=O)O)c1C,inactive,inactive,inactive,inactive,inactive
CSc1ccc(/C=C2/C(C)=C(CC(=O)O)c3cc(F)ccc32)cc1,17.4 µM (active),24.5 µM (active),15.5 µM (active),inactive,inactive
Cc1cc(=O)oc2cc(N(C)C)ccc12,79.6 µM (active),44.8 µM (active),6.33 µM (active),inactive,25.2 µM (active)
CCCCCCCCS(=O)C(C)Cc1ccc2c(c1)OCO2 (stereo not drawn),40.7 µM (active),1.62 µM (active),28.8 µM (active),35.4 µM (active),5.75 µM (active)
Clc1ccc2nsnc2c1NC1=NCCN1,inactive,inactive,inactive,inactive,inactive
Cc1ccc2oc(CN(Cc3ccccc3)C(=O)Nc3c(F)cc(F)cc3F)c(-c3ccc(Cl)cc3)c2c1,10.9 µM (active),4.34 µM (active),54.6 µM (active),inactive,2.44 µM (active)
CCCCC(CC)COP(=O)(O)OCC(CC)CCCC (stereo not drawn),31.8 µM (active) and 31.7 µM (active),22.5 µM (active) and 17.8 µM (active),inactive,inactive,inactive
O=C1CCCc2c1cc1ccc3cccc4ccc2c1c34,18.1 µM (active),5.71 µM (active),0.321 µM (active),inactive,9.05 µM (active)
[Cl][Bi]([Cl])([c]1ccccc1)([c]1ccccc1)[c]1ccccc1,0.445 µM (active),1.12 µM (active),19.9 µM (active),13.7 µM (active),8.88 µM (active)
Nc1ccc(N)c2ccccc12,3.17 µM (active),3.99 µM (active),2.52 µM (active),inactive,3.55 µM (active)
